Screening results as filed in PubChem BioAssay.
The list is not random: actives were taken first. Their share in the collection is about 19%.
LASV entry inh – qHTS for Inhibitors of binding or entry into cells for Lassa Virus | Lassa virus pseudotype entry inhibition, cell reporter | Potency, µM (doses to about 37.9 µM), without a hit: at the highest dose activity change, negative = inhibition, usual class: inhibitors | actives 1.2% (n = 300,000) | AID 540256, 2011; calls by dose curve; tested in HEK293 cells; also: potency is read from the fitted curve at half-maximal effect; % is scaled to controls: 0 for no effect and ±100 for the full control effect; nearly all actives have a fitted effect of over 50% in size
Shiga toxin inh – A qHTS for Small Molecule Inhibitors of Shiga Toxin; Vero cells, Shiga toxin protein synthesis inhibition reporter; inhibition, % at 38.7 µM; actives 9.2% (n = 290,000); AID 2315, 2010; in the data active = inhibition mostly above about 28%, no sharp cut-off; inactive = mostly below about 43%; also: 0% is about no effect
CHX counter – Cycloheximide Counterscreen for Small Molecule Inhibitors of Shiga Toxin | cell reporter, cycloheximide protein synthesis inhibition counterscreen | max response, % | actives 12% (n = 300,000) | AID 2314, 2010; in the data active = max response mostly above about 13%, no sharp cut-off; inactive = mostly below about 14%; also: read at 38.3 µM for the half of the compounds with a filed dose; 0% is about no effect
Pf growth 96h – Primary qHTS for delayed death inhibitors of the malarial parasite plastid, 96 hour incubation; actives 6.9% (n = 320,000); P. falciparum luciferase reporter growth, 96 h; Potency, µM (series often up to 28.7 µM), without a hit: at the highest dose activity change, negative = inhibition, actives largely listed as inhibitors; also: potency is read from the fitted curve at half-maximal effect; % is scaled to controls: 0 for no effect and ±100 for the full control effect
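Compounds incubated with erythrocytes infected by luciferase-expressing P. falciparum (2% hematocrit, 0.05% parasitemia final) for 96 hours, 37 C in 5% CO2. Growth inhibition scored as decreased luciferase luminescence.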
Pf growth 48h – Primary qHTS for delayed death inhibitors of the malarial parasite plastid, 48 hour incubation; P. falciparum luciferase growth in erythrocytes, 48 h; actives 5.9% (n = 310,000); Potency, µM (series often up to 28.7 µM), for inactives: at the top dose activity change, negative = inhibition, actives largely listed as inhibitors; also: potency is read from the fitted curve at half-maximal effect; % is scaled to controls: 0 for no effect and ±100 for the full control effect
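Compounds are pin-transferred into medium, infected erythrocytes (2% hematocrit, 0.1% parasitemia final) are added, and plates sit one parasite generation at 37 C in 5% CO2. Detection reagent is then added and luminescence measured.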
Marburg entry inh – qHTS for inhibitors of binding or entry into cells for Marburg Virus; Marburg virus pseudotyped entry inhibition, cell reporter; Potency, µM (series often up to 37.8 µM), inactives show at the highest dose activity change, negative = inhibition, usual class: inhibitors; actives 1.8% (n = 300,000); AID 540276, 2011; calls by dose curve; tested in HEK293 cells; also: potency is read from the fitted curve at half-maximal effect; % is scaled to controls: 0 for no effect and ±100 for the full control effect
Active calls of the source: *; ? = inconclusive; · = no result shown; [ ] = dose if it differs, or a comment. Unless noted, calls follow the shape of the dose curve; as a rule, active = well fitted inhibition curve with a large enough effect; inconclusive = small, poorly fitted or top-dose-only effect, or another doubt; inactive = no such curve, though single readings can be large or run the other way.

SMILES | LASV entry inh | Shiga toxin inh | CHX counter | Pf growth 96h | Pf growth 48h | Marburg entry inh
COCc1cc(=O)[nH]c(N2CCN(c3ccccc3OC)CC2)n1 | 6%[46.1 µM] | -9 | -3 | 8.3µM* | 0% | 12%[46.1 µM]
O=C(c1ccccc1)N1N=C(C(F)(F)F)CC1(O)c1ccccc1O (stereo not drawn) | · | 14 | 12 | ? | 31% | ·
Cc1nn(-c2ccccc2)c(Cl)c1/C=N/NC(=O)c1cccc(S(=O)(=O)N2CCCC2)c1 | 7% | 15 | -3 | 23% | 12% | ?
Cc1cccc(NC(=S)N(C)C)c1C | 13% | 30* | -2 | 7% | 36% | 15%[46.1 µM]
N#CC1=C2N=C(N)c3ccccc3N2C2=C(C(=O)CCC2)C1c1cccc(Cl)c1 (stereo not drawn) | ? | -16 | -6 | ? | ? | ?
Cc1nc(CNC(=O)C2CCC(=O)N(Cc3cccc(F)c3)C2)sc1C (stereo not drawn) | ? | 26 | 5 | ? | -29% | 16%[46.1 µM]
N#CC1=C(N)C(C#N)(C#N)C(c2cccnc2)C2CC(c3ccccc3)CC=C12 (stereo not drawn) | -20% | -17 | -2 | 12µM* | ? | 16%
O=C(/C=C/c1cccc(O)c1)c1cccnc1 | -25% | 19 | 11 | -18% | 6% | ?
COc1cccc(OCCCCN2CCCCC2)c1 | 0% | 0 | -3 | · | 9% | -12%
COc1ccc(NN=Nc2ccc([N+](=O)[O-])cc2)cc1 | ? | 27 | 32* | 113% | 191% | ?
Nc1nc(-c2cc3c(cc2Cl)OCCO3)cs1 | 26% | 44* | 40* | ? | 34% | 0%
Cc1cc(C)c(C)c(C(=O)CSc2nnc(-c3ccc4[nH]c(C)c(C)c4c3)o2)c1C | ? | -3 | -2 | ? | 13µM* | ?
CC(OC(=O)c1cccc(S(=O)(=O)Nc2ccccc2F)c1)C(=O)NCc1ccc2c(c1)OCO2 (stereo not drawn) | -15% | -2 | -2 | 9% | -13% | -27%
CC1CC1C(=O)Nc1nc(-c2ccccc2)cs1 (stereo not drawn) | ? | 84* | 39* | 3% | · | -22%
CCN1CCN(CCCN(Cc2ccco2)C(=S)Nc2cccc(Cl)c2C)CC1 | ? | -4 | -1 | -1% | -28% | -15%[46.1 µM]
CCCn1c(SCC(=O)N2CCCC2)nc2c1c(=O)n(C)c(=O)n2C | -13% | -8 | 4 | 1.2µM* | -20% | -2%
O=C1CSC(c2ccc(Cl)cc2Cl)N1c1ccccn1 (stereo not drawn) | -8% | -15 | 1 | ? | -23% | -15%
CCOc1ccc(C(C)=O)cc1CN1C(=O)NC2(CCCCCC2)C1=O | 9%[46.1 µM] | -3 | -4 | 4.7µM* | 2.3µM* | ?
CCN(CC)S(=O)(=O)c1ccc(NC(=O)CN(c2cccc(C)c2)S(C)(=O)=O)cc1 | ? | -6 | -2 | ? | ? | ?
Cc1cc(C2=NNC(=NC3CC3)SC2)c(C)n1-c1ccccc1F | 0.13µM* | -21 | 3 | ? | ? | 0.13µM*
CC(C)(C)Cc1nc2ccccc2n1CCc1ccccc1 | ? | -7 | -3 | 29% | · | ?
O=C(c1cccnc1)N1C2CCC1CC(O)(c1ccc(F)cc1)C2 (stereo not drawn) | -4% | -2 | -1 | 70% | -2% | -8%
O=C(O)CNC(=O)/C=C/c1c(Cl)cccc1Cl | 13% | 22 | 10 | 8% | ? | 12%
O=C(CNC(=O)c1ccccc1Cl)OCC(=O)N1CCc2ccccc21 | ? | 127* | 41* | 213% | 287% | 14%
Cn1c(SCc2cccc3ccccc23)nnc1-c1ccco1 | 2% | 6 | 6 | -31% | ? | 1%
COc1cccc2cc(-c3cc(=O)oc4ccc(OC(=O)N(C)C)cc34)oc12 | 16%[46.1 µM] | -5 | -4 | -3% | -10% | -1%[46.1 µM]
NC(=O)c1ccc(-c2nc(-c3ccc4c(c3)OCO4)c(-c3ccccn3)[nH]2)cc1 | 6.3µM* | -6 | -6 | · | · | ·
O=C(NNC1=C(C(=O)C(F)(F)F)CCC1)c1cccc(O)c1 | ? | 64* | 31* | 45% | 128% | 0%
CCCCN(CCCC)S(=O)(=O)c1ccc(NC(=O)Cc2cccs2)cc1 | 9.2µM* | 27 | 35* | · | ? | ?
